This is one part of the list. How many sequences the whole screen found active is unknown.
Biological target: furin, P09958
Assay: furin cleavage Z-score vs untreated control; higher = more cleavage, active = 3.5 or more, inactive = 1 or less, 8 variable residues between constant flanks
Procedure, shortened: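 Sequencing of released DNA, tagged with adapters by PCR, gave read counts used as abundance. That DNA was freed when purified furin cut N-terminally bead-bound 8-mer peptides fused to a cDNA oligonucleotide, in 0.01 ml reactions at 1:10 enzyme:substrate in 50 mM HEPES pH 7.5 with CaCl2 and NaCl, lasting 7.5, 15 or 30 min. The cleavage Z-score was the lowess-adjusted log count versus furin-free reactions, scaled by median absolute deviation.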

furin, P09958, sequence (P09958 whole entry): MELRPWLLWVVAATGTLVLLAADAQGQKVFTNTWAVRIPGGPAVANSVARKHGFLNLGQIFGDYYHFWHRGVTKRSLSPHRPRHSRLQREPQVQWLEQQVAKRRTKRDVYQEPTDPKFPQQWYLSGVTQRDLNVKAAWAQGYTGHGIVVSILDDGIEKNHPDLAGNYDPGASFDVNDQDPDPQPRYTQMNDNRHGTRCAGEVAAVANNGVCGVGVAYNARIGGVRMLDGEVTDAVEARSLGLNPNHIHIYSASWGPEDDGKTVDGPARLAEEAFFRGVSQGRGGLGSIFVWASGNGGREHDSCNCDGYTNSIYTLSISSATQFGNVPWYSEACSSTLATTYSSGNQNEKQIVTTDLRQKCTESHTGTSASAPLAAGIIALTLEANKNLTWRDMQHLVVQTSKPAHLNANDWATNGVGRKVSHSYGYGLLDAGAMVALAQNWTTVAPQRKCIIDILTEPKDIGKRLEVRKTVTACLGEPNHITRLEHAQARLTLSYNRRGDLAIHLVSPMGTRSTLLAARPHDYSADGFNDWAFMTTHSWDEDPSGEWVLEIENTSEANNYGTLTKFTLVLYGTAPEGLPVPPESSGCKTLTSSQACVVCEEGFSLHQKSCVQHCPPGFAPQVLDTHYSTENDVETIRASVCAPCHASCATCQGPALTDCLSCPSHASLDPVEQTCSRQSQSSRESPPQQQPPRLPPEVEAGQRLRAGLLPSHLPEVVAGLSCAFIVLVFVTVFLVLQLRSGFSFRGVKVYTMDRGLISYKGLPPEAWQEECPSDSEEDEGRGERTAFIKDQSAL

Sequence | furin cleavage Z-score (7.5 min) | furin cleavage Z-score (15 min) | furin cleavage Z-score (30 min)
CAEVPCHRPHAGNASASA [HC2415] | 0.403 (inactive) | -0.336 (inactive) | 0.894 (inactive)
CAADAILHTPAGNASASA [HC269] | 0.255 (inactive) | -1.84 (inactive) | -0.719 (inactive)
CAIEPRSFSQAGNASASA [TR3] | -0.606 (inactive) | -1.14 (inactive) | -0.409 (inactive)
CATTPKSGSWAGNASASA [HC51] | -0.56 (inactive) | -0.574 (inactive) | -0.879 (inactive)
CARPRRYLYQAGNASASA [FS-2285] | 3.25 | 3.5 | 5.12 (active)
CAKPARLIVFAGNASASA [HC1448] | 0.00411 (inactive) | -1.12 (inactive) | -1.48 (inactive)
CARPRRSIVFAGNASASA [FS-3229] | 4.51 (active) | 5.67 (active) | 7.41 (active)
CASRPCSAHLAGNASASA [HC2493] | 0.596 (inactive) | 1.57 | 0.79 (inactive)
CARRSRAASVAGNASASA [FS-1839] | 1.46 | 1.72 | 3.72 (active)
CALRKRSSSTAGNASASA [FS-3179] | 0.00727 (inactive) | 0.0326 (inactive) | -0.921 (inactive)
CARRRRSSSTAGNASASA [FS-3068] | 8.2 (active) | 7.85 (active) | 5.87 (active)
CADDEVVTSTAGNASASA [HC2291] | 0.608 (inactive) | 0.354 (inactive) | -0.134 (inactive)
CARRRRSSSVAGNASASA [FS-2299] | 3.15 | 3.17 | 3.52 (active)
CARRDRSTSIAGNASASA [FS-3203] | -0.171 (inactive) | 0.756 (inactive) | 1.79
CARRNRSTSTAGNASASA [FS-2072] | 4.22 (active) | 6.96 (active) | 4.29 (active)
CARSFRTASVAGNASASA [FS-3078] | 0.727 (inactive) | 0.141 (inactive) | 1.09
CAMEECDQHLAGNASASA [HC32] | -1.25 (inactive) | -0.295 (inactive) | 0.17 (inactive)
CAGKAIPLEVAGNASASA [HC849] | -0.874 (inactive) | -0.849 (inactive) | -0.983 (inactive)
CAEVVGSTWVAGNASASA [HC122] | -0.227 (inactive) | 0.0769 (inactive) | 0.871 (inactive)
CASTDCSAHLAGNASASA [HC2511] | -0.745 (inactive) | -1.14 (inactive) | 1.19
CATPPRERRGAGNASASA [FS-1095] | -0.768 (inactive) | -0.415 (inactive) | -0.163 (inactive)
CAAPARERRGAGNASASA [FS-6] | 7.34 (active) | 8.29 (active) | 7.48 (active)
CAAPKRRRRGAGNASASA [FS-323] | 4.98 (active) | 4.92 (active) | 3.74 (active)

Sequence | furin cleavage Z-score (7.5 min) | furin cleavage Z-score (15 min) | furin cleavage Z-score (30 min)
CAVIPVRRRGAGNASASA [HC730] | -0.464 (inactive) | 0.132 (inactive) | -0.326 (inactive)
CAPHRRRRRGAGNASASA [FS-555] | 5.9 (active) | 4.87 (active) | 5.4 (active)
CAPGHLRRRGAGNASASA [FS-1046] | -0.0765 (inactive) | 0.0326 (inactive) | 0.261 (inactive)
CALFRRRRRGAGNASASA [FS-606] | 5.12 (active) | 5.02 (active) | 5.06 (active)
CAHGLVSFLVAGNASASA [HC542] | 0.693 (inactive) | -0.401 (inactive) | 0.576 (inactive)
CAVDYPYRLWAGNASASA [HC465] | 0.139 (inactive) | 0.651 (inactive) | 1.32
CATGPCSGSWAGNASASA [HC1856] | -0.371 (inactive) | -0.739 (inactive) | -1.48 (inactive)
CARLKKFQEAAGNASASA [FS-2987] | -0.948 (inactive) | -1.1 (inactive) | -1.63 (inactive)
CAGENLYFQSAGNASASA [TV1] | -1.03 (inactive) | -1.63 (inactive) | -0.511 (inactive)
CAPINAYTTGAGNASASA [HC1191] | 0.157 (inactive) | 0.17 (inactive) | 0.965 (inactive)
CAAESRACRGAGNASASA [FS-742] | -0.725 (inactive) | -0.739 (inactive) | -0.66 (inactive)
CAAERRHYRPAGNASASA [FS-969] | 0.389 (inactive) | 0.437 (inactive) | 0.0544 (inactive)
CACHRRMRRGAGNASASA [FS-404] | 10.7 (active) | 8.52 (active) | 8.21 (active)
CAAERRRRRGAGNASASA [FS-2] | 4.28 (active) | 3.26 | 2.64
CADEVDNKVKAGNASASA [CS4] | -0.725 (inactive) | -1.22 (inactive) | -1.28 (inactive)
CAPGAATAFVAGNASASA [HC1072] | 0.989 (inactive) | 1.72 | 0.199 (inactive)
CASVAATLGFAGNASASA [HC789] | 1.93 | 0.468 (inactive) | 0.352 (inactive)
CAGLRRRRRFAGNASASA [FS-531] | 7.13 (active) | 8.7 (active) | 7.24 (active)
CARVARRRRFAGNASASA [FS-1164] | 8.04 (active) | 10 (active) | 7.4 (active)
CAILTRRRRFAGNASASA [FS-1347] | 8.01 (active) | 8.67 (active) | 7.5 (active)
CATQVRRRRFAGNASASA [FS-1497] | 6.78 (active) | 10.5 (active) | 7.46 (active)
CARSADGRRFAGNASASA [FS-1654] | -0.463 (inactive) | -0.885 (inactive) | -0.419 (inactive)
CAKDYRRIRFAGNASASA [FS-173] | 0.143 (inactive) | -0.374 (inactive) | 0.736 (inactive)

Reference: the supplement of paper PMC3545927
